An excerpt weighted towards active compounds, which were near 6.5% of everything screened.
Marburg entry inh: qHTS for inhibitors of binding or entry into cells for Marburg Virus. Marburg virus pseudotyped entry inhibition, cell reporter. Potency, µM (highest dose often 37.8 µM), usual class: inhibitors. hit rate 1.8% among 300,000; calls by dose curve; tested in HEK293 cells
LASV entry inh: qHTS for Inhibitors of binding or entry into cells for Lassa Virus. Lassa virus pseudotype entry inhibition, cell reporter. Potency, µM (doses to about 37.9 µM), actives largely listed as inhibitors. hit rate 1.2% among 300,000. AID 540256, 2011; calls by dose curve; tested in HEK293 cells; further: nearly all actives have a fitted effect of over 50% in size
HCMV antiviral: qHTS Assay for inhibitors of the human cytomegalovirus (HCMV). HFF cells, HCMV-luciferase reporter, 72 h; active compounds read low. activity change, negative = inhibition, % at 57.5 µM. hit rate 4.5% among 410,000. AID 1259415, 2018; in the data active means activity change below about -60%; inconclusive means no clear call, values can overlap the other calls; inactive means above about -39%
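Inhibition of viral replication was scored as loss of reporter luminescence in HFFs infected with HCMV-luciferase (MOI 1 PFU/cell) for 72 h; compounds tested at 2 doses, normalized to buffer and Salinomycin controls.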
FMDV inh: High Throughput Screening for Foot and Mouth Disease Virus Antivirals; FMDV antiviral cell-based qHTS; Potency, µM (titrated, usually from 57.9 µM), most hits filed as inhibitors; hit rate 1.2% among 410,000; AID 1159524, 2015; calls by dose curve; tested in HEK293T cells; further: read-out not given here; nearly all actives have a fitted effect of over 45% in size
Vaccinia Venus: qHTS for Stage-Specific Inhibitors of Vaccinia Orthopoxvirus: Venus Reporter Primary qHTS. hit rate 0.46% among 330,000. Vaccinia virus Venus reporter expression, fluorescence. AID 720580, 2013. Potency, µM (top dose mostly 36.5 µM), most hits filed as inhibitors; calls by dose curve; tested in A549 cells; further: nearly all actives have a fitted effect of over 30% in size
Vaccinia mCherry: qHTS for Stage-Specific Inhibitors of Vaccinia Orthopoxvirus: mCherry Reporter Primary qHTS | Vaccinia virus mCherry reporter infection, fluorescence | hit rate 0.63% among 310,000 | Potency, µM (series often up to 36.5 µM), usual class: inhibitors; calls by dose curve; tested in A549 cells; further: nearly all actives have a fitted effect of over 35% in size
A number is an active result; - = inactive; ? = inconclusive; . = no result shown; ! = repeats disagree; [ ] = remark or other dose.

SMILES	Marburg entry inh	LASV entry inh	HCMV antiviral	FMDV inh	Vaccinia Venus	Vaccinia mCherry
COc1ccc(-c2cc3nc(NCc4ccc(N(C)C)cc4)n(C)c(=O)c3s2)cc1OC	.	.	?	28µM	?	-
COc1ccc(-c2nc(CSCC(=O)N3CCN(c4cccc(C)c4C)CC3)c(C)o2)cc1OC	.	?	-93	25µM	11µM	11µM
CC(C)C(=O)N1CCC(CN=Cc2c(O)n(C3CCCCC3)c(=O)n(C3CCCCC3)c2=O)CC1	?	14.1µM	-	?	?	-[1.46 µM]
CSc1ccc(/C=c2\s/c(=C\C(=O)C(C)(C)C)n(CC(=O)NCCC3=CCCCC3)c2=O)cc1	.	.	-	-	.	.
N#CC1=C(N)Oc2cc(Nc3ccccc3)ccc2C1c1ccncc1 (stereo not given)	18µM	?	-	?	?	.
Cc1ccc(S(=O)(=O)NCC(=O)N(CC(=O)NCc2ccco2)Cc2ccccc2)cc1	-	-	-	-	-	?
O=C(c1ccc(Br)o1)N1CCN(c2ccc3nnc(-c4ccccc4)n3n2)CC1	.	.	-72	?	-	-
Cc1oc(-c2ccc(Cl)cc2)nc1CS(=O)CC(=O)NCCCN(C)C1CCCCC1 (stereo not given)	?	-	-70.2	?	.	.
O=C(CN1Cc2ccccc2OC(c2ccccc2)C1)NCc1cccnc1 (stereo not given)	.	.	.	-	-	-
Cc1nc2nc(SCC(=O)NC(C)c3ccccc3)nn2c(C)c1Cc1c(F)cccc1Cl (stereo not given)	-	?	-	-	-	-
O=C(Nc1cc(Cl)ccc1N1CCOCC1)c1ccc(=O)[nH]c1	-	-	-	-	-	-
CC(C)CNC(=O)c1csc(C(O)C(C)C)n1 (stereo not given)	.	.	-	.	.	.
CCN1/C(=C/C=C/C2=[N+](CC)c3ccccc3C2(C)C)C(C)(C)c2ccccc21	.	.	-99	3.5µM	.	-
CCCCNc1c(-c2ccc(SC3CCCCC3)c(OC)c2)nc2ccc(C)cn12	.	.	-71!	28µM!	?	-
O=C1/C(=C/c2ccc(O)cc2)SC(=S)N1Cc1cccnc1	?	-	?	-	-	-
COc1ccc(C(=O)C2CCCN(C(=O)c3cccnc3SC)C2)c(C)c1 (stereo not given)	?	-	-	-	-	-
O=C(NCc1ccncc1)c1csc(N2CCN(Cc3cccc(C(F)(F)F)c3)C2=O)n1	.	.	-	.	.	.
Cc1ccc(NC(=O)COc2ccccc2C(N)=O)cc1S(=O)(=O)N1CCCCCC1	.	.	-90.6	25.1µM	.	.
CC(=O)N1CCN(S(=O)(=O)c2cccc(C(=O)N(C)Cc3ccc(C)o3)c2)CC1	-	-	-	-	-	-
O=C(NCC(O)c1ccccc1)Nc1cccs1 (stereo not given)	.	.	-	-	.	.
CCCCC1CCC(C(=O)N(CCC(C)C)c2c(N)n(CCCC)c(=O)[nH]c2=O)CC1 (stereo not given)	.	.	-	-	11µM	16µM
COc1cccc2c1[C@H](C=Cc1ccccc1)[C@@H]([C@H](O)CO)OC2	-	-	.	.	.	.
Cc1cccc(N2CCN(C(=O)c3[nH]c(C(F)(F)F)nc3-c3ccccc3)CC2)c1C	.	.	-87	-	?	?
O=C(COc1cccc2ccccc12)N/N=C/C=C/c1ccccc1	-	-	-62	-	.	.
O=C(c1ccco1)N1CCN(C(=O)c2cnn3c2NC(c2cccs2)CC3C(F)(F)F)CC1 (stereo not given)	-	-	-	-	-	-
SMILES	Marburg entry inh	LASV entry inh	HCMV antiviral	FMDV inh	Vaccinia Venus	Vaccinia mCherry
COc1c(Cl)c(=O)oc2ccc(Cl)cc12	.	.	-	-	-	-
CN(C)/C=C(/C(=O)c1ccc(Cl)c(Cl)c1)S(C)(=O)=O	-	-	-	-	-	-
C[C@@H]1CN(C2CCN(C(=O)c3ccccc3)CC2)C[C@H](C)O1	-	.	.	.	.	.
CCc1ccc(C2NC(=S)NC3=C2C(=O)CC(C)(C)C3)cc1 (stereo not given)	?	-	-	-	-	-
CCN(CC)c1ccc(C=C2C(=O)NC(=S)NC2=O)cc1	.	.	-	22.4µM	.	.
Cc1cc(Cl)c(S(=O)(=O)N2CCCC2)cc1OCC(=O)NC1CCCCC1	?	?	-96.3	?	.	.
COc1ccc(Nc2ncc3c(n2)CC(c2ccccc2)CC3=O)cc1 (stereo not given)	-	0.92µM	-	-	.	.

Source: PubChem BioAssay
